From PubChem BioAssay (EPA / NIEHS)
Calls of active or inactive are those of the source. Rule for the calls: active = hit-call score of the fitted dose curve at least 0.9, where 1 is the maximum; inactive = score below 0.9.

Assays:
[1] = read-out: TIMP metallopeptidase inhibitor 2 (TIMP2), TIMP2 (gene 7077); assay: BSK_KF3CT_TIMP2: BioMAP Diversity Plus: KF3CT Assay for TIMP metallopeptidase inhibitor 2 (TIMP2) Biomarker Activity (AID 2283071); conditions: primary human keratinocytes with fibroblasts; actives raise or lower the signal
Procedure, shortened: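 Co-culture of human primary keratinocytes and foreskin fibroblasts, measured 24 h after chemical dosing. TIMP-2 quantified by ELISA and fitted in both directions relative to DMSO. Cytotoxicity checked in parallel cultures by SRB total-protein staining.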

[2] = read-out: Transforming growth factor beta 1 (TGFb1), TGFB1 (gene 7040); assay: BSK_KF3CT_TGFb1: BioMAP Diversity Plus: KF3CT Assay for Transforming growth factor beta 1 (TGFb1) Biomarker Activity (AID 2283072); conditions: primary human keratinocytes with fibroblasts; actives raise or lower the signal
Procedure, shortened: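 Human keratinocyte/foreskin fibroblast co-culture; TGF-b1 measured by ELISA 24 h after dosing, fitted bidirectionally versus DMSO. Cytotoxicity checked in parallel cultures by total protein (SRB staining, 560 nm).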

[3] = read-out: C-C motif chemokine 2 (Homo sapiens) (UniProt P13500); assay: BSK_KF3CT_MCP1: BioMAP Diversity Plus: KF3CT Assay for Monocyte Chemoattractant Protein 1 (MCP1/CCL2) Biomarker Activity (AID 2283073); conditions: primary human keratinocytes with fibroblasts; actives raise or lower the signal
Procedure, shortened: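 Human keratinocyte–foreskin fibroblast co-culture; MCP-1 measured by ELISA 24 h after dosing. Bidirectional fit vs DMSO; cytotoxicity tracked by SRB total protein in parallel cultures.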

[4] = read-out: Matrix Metallopeptidase 9 (MMP9), MMP9 (gene 4318); assay: BSK_KF3CT_MMP9: BioMAP Diversity Plus: KF3CT Assay for Matrix Metallopeptidase 9 (MMP9) Biomarker Activity (AID 2283074); conditions: primary human keratinocytes with fibroblasts; actives raise or lower the signal;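 note: MMP9 protein level quantified by ELISA in the co-culture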
Procedure, shortened: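 Human keratinocyte and foreskin fibroblast co-culture exposed to chemicals for 24 h; MMP9 biomarker measured by ELISA, bidirectional fitting relative to DMSO; cytotoxicity tracked by SRB total protein staining in parallel cultures.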

CD40, CD40 (gene 958) [5] = assay: BSK_LPS_CD40: BioMAP Diversity Plus: LPS Assay for CD40 Biomarker Activity (AID 2283076); conditions: primary human HUVEC with PBMC; actives raise or lower the signal
Procedure, shortened: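 HUVEC plus PBMC co-culture stimulated with LPS; CD40 quantified by ELISA 24 h after compound dosing. Fitting was bidirectional relative to DMSO. SRB staining of parallel cultures flagged overt cytotoxicity.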

[6] = read-out: E-selectin (Homo sapiens) (UniProt P16581); assay: BSK_LPS_Eselectin: BioMAP Diversity Plus: LPS Assay for Eselectin Biomarker Activity (AID 2283077); conditions: primary human HUVEC with PBMC; actives raise or lower the signal
Procedure, shortened: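 Human umbilical vein endothelial cells co-cultured with PBMC under LPS stimulation; cell-surface E-selectin measured by ELISA 24 h after dosing. Change in either direction versus DMSO, with SRB total-protein staining in parallel cultures for cytotoxicity.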

[7] = read-out: Interleukin-8 (IL8), CXCL8 (gene 3576); assay: BSK_LPS_IL8: BioMAP Diversity Plus: LPS Assay for Interleukin-8 (IL8) Biomarker Activity (AID 2283078); conditions: primary human HUVEC with PBMC; actives raise or lower the signal
Procedure, shortened: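 Human umbilical vein endothelial cells co-cultured with PBMC, LPS-stimulated, exposed to compound for 24 h. IL-8 quantified by ELISA; fitted in both directions against DMSO, with SRB total-protein staining of parallel cultures for cytotoxicity.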

[8] = BSK_LPS_SRB: Viability Assessment in the BioMAP Diversity Plus: LPS Assay (AID 2283079); conditions: primary human HUVEC with PBMC;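 note: total protein by sulforhodamine B absorbance as a cytotoxicity measure; measured one day after compound addition; fitted in both directions against DMSO so loss or gain of signal counts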
Procedure, shortened: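 Co-culture of human umbilical vein endothelial cells and PBMC, read 24 h after dosing. Total protein by 0.1% SRB staining after 10% TCA fixation, absorbance at 560 nm; bidirectional fit against DMSO.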

[9] = read-out: Interleukin-1 alpha (IL1a), IL1A (gene 3552); assay: BSK_LPS_IL1a: BioMAP Diversity Plus: LPS Assay for Interleukin-1 alpha (IL1a) Biomarker Activity (AID 2283080); conditions: primary human HUVEC with PBMC; actives raise or lower the signal
Procedure, shortened: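 Human umbilical vein endothelial cells co-cultured with PBMC and stimulated with LPS; IL-1a measured by ELISA 24 h after dosing. Bidirectional fitting against DMSO; cytotoxicity checked by SRB staining in parallel cultures.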

[10] = BSK_LPS_PGE2: BioMAP Diversity Plus: LPS Assay for Prostaglandin E2 (PGE2) Biomarker Activity (AID 2283082); conditions: primary human HUVEC with PBMC; actives raise or lower the signal;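 for AC50: secreted prostaglandin E2 measured by ELISA in LPS-stimulated co-culture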
Procedure, shortened: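 HUVEC plus human PBMC co-culture stimulated with LPS; secreted PGE2 quantified by ELISA 24 h after chemical dosing. Activity fitted bidirectionally against DMSO baseline; parallel SRB staining (0.1% SRB after 10% TCA fixation, 560 nm) flags overt cytotoxicity.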

[11] = read-out: Tumor necrosis factor (Homo sapiens) (UniProt P01375); assay: BSK_LPS_TNFa: BioMAP Diversity Plus: LPS Assay for Tumour Necrosis Factor alpha (TNFa) Biomarker Activity (AID 2283085); conditions: primary human HUVEC with PBMC; actives raise or lower the signal
Procedure, shortened: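 Human umbilical vein endothelial cells co-cultured with PBMC and stimulated with LPS. TNFa was measured by ELISA 24 h after chemical dosing, fitted bidirectionally relative to DMSO.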

[12] = read-out: Vascular cell adhesion molecule 1 (VCAM1), VCAM1 (gene 7412); assay: BSK_LPS_VCAM1: BioMAP Diversity Plus: LPS Assay for Vascular cell adhesion molecule 1 (VCAM1) Biomarker Activity (AID 2283086); conditions: primary human HUVEC with PBMC; actives raise or lower the signal
Procedure, shortened: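 Human umbilical vein endothelial cells co-cultured with PBMC and stimulated with LPS; VCAM-1 measured by ELISA 24 h after dosing. Bidirectional curve fitting against DMSO baseline; cytotoxicity tracked in parallel by SRB total-protein staining.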

CD40, CD40 (gene 958) [13] = assay: BSK_SAg_CD40: BioMAP Diversity Plus: SAg Assay for CD40 Biomarker Activity (AID 2283088); conditions: primary human HUVEC with PBMC; actives raise or lower the signal
Procedure, shortened: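 HUVEC plus PBMC co-culture, superantigen-activated, with CD40 read by ELISA 24 h after dosing. Curves fitted in both directions against DMSO. Overt cytotoxicity checked by parallel SRB total-protein staining.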

CD69, CD69 (gene 969) = assay: BSK_SAg_CD69: BioMAP Diversity Plus: SAg Assay for CD69 Biomarker Activity (AID 2283089); conditions: primary human HUVEC with PBMC; actives raise or lower the signal;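 note: cell surface CD69 protein quantified by ELISA with fluorescence detection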
Procedure, shortened: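 HUVEC co-cultured with PBMC were dosed with chemical, and CD69 was measured by ELISA with fluorescence read-out 24 h later. Bidirectional curve fitting used DMSO as negative control and activity baseline.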

[14] = read-out: Monocyte Chemoattractant Protein-1 (MCP1), CCL2 (gene 6347); assay: BSK_SAg_MCP1: BioMAP Diversity Plus: SAg Assay for Monocyte Chemoattractant Protein-1 (MCP1) Biomarker Activity (AID 2283090); conditions: primary human HUVEC with PBMC; actives raise or lower the signal
Procedure, shortened: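 MCP-1 levels in the endothelial–PBMC SAg co-culture were quantified by ELISA at 24 h post-dosing; both increases and decreases versus DMSO scored. Cytotoxicity monitored by SRB total protein in parallel cultures.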

[15] = read-out: urokinase plasminogen activator (uPA), PLAU (gene 5328); assay: BSK_KF3CT_uPA: BioMAP Diversity Plus: KF3CT Assay for urokinase plasminogen activator (uPA) Biomarker Activity (AID 2283075); conditions: primary human keratinocytes with fibroblasts; actives raise or lower the signal
Procedure, shortened: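 Primary human keratinocyte/foreskin fibroblast co-culture exposed to chemical; uPA measured by ELISA at 24 h. Bidirectional fit versus DMSO, with parallel SRB total-protein staining for cytotoxicity.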

[16] = read-out: Monocyte Chemoattractant Protein-1 (MCP1), CCL2 (gene 6347); assay: BSK_LPS_MCP1: BioMAP Diversity Plus: LPS Assay for Monocyte Chemoattractant Protein-1 (MCP1) Biomarker Activity (AID 2283081); conditions: primary human HUVEC with PBMC; actives raise or lower the signal
Procedure, shortened: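 Human umbilical vein endothelial cells co-cultured with PBMC, LPS-stimulated; secreted MCP-1 measured by ELISA 24 h after compound addition. Bidirectional curve fitting against DMSO baseline; SRB total-protein staining in parallel cultures for cytotoxicity.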

[17] = read-out: Macrophage colony-stimulating factor (MCSF), CSF1 (gene 1435); assay: BSK_LPS_MCSF: BioMAP Diversity Plus: LPS Assay for Macrophage colony-stimulating factor (MCSF) Biomarker Activity (AID 2283083); conditions: primary human HUVEC with PBMC; actives raise or lower the signal
Procedure, shortened: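 HUVEC–PBMC co-culture, M-CSF measured by ELISA 24 h after chemical dosing. Fitted in both directions relative to DMSO as negative control; overt cytotoxicity assessed by SRB total-protein staining in parallel cultures.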

[18] = read-out: Tissue Factor, F3 (gene 2152); assay: BSK_LPS_TissueFactor: BioMAP Diversity Plus: LPS Assay for Tissue Factor Biomarker Activity (AID 2283084); conditions: primary human HUVEC with PBMC; actives raise or lower the signal
Procedure, shortened: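 Human umbilical vein endothelial cells co-cultured with PBMC were dosed with compound. Cell-surface CD142 was measured by ELISA 24 h later. Activity was fitted bidirectionally against DMSO, with SRB total-protein staining in parallel cultures for cytotoxicity.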

CD38, CD38 (gene 952) = assay: BSK_SAg_CD38: BioMAP Diversity Plus: SAg Assay for CD38 Biomarker Activity (AID 2283087); conditions: primary human HUVEC with PBMC; actives raise or lower the signal
Procedure, shortened: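 Human HUVEC plus PBMC co-culture stimulated with superantigen; CD38 measured by ELISA 24 h after chemical dosing. Fluorescence read-out, bidirectional fit against DMSO; cytotoxicity tracked in parallel by SRB and Alamar Blue.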

Measured: AC50

Chain of E-selectin (Homo sapiens) (P16581 whole entry, looked up): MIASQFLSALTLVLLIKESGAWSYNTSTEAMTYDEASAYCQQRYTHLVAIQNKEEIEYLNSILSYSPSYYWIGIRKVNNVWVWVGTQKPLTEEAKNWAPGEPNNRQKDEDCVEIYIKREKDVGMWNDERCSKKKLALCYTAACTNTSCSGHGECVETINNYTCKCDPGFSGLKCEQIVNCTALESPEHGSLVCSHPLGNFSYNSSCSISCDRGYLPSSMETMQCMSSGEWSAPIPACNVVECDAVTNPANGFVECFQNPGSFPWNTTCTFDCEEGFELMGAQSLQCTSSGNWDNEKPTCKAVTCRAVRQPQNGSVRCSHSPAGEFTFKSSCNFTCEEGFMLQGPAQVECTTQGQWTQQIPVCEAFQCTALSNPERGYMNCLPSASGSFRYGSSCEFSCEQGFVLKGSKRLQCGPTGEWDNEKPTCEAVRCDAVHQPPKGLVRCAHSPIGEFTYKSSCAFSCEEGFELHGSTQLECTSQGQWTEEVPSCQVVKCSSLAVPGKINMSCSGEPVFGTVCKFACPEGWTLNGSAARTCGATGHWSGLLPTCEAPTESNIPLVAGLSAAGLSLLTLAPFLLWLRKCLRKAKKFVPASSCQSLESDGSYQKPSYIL
Chain of Tumor necrosis factor (Homo sapiens) (P01375 whole entry, looked up): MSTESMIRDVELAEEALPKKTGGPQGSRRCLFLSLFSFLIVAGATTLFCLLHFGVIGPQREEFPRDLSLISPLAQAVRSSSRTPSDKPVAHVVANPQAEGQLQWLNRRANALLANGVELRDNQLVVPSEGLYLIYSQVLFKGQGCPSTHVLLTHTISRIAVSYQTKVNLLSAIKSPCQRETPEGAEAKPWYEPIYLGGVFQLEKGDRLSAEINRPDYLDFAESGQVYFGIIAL

CCN(CC)C(=O)c1cc(S(=O)(=O)Cc2ccccc2)c(N2CCC(c3ccccc3)CC2)cc1N(CC)CCN(C)C
active: [4] 24 µM | CD40, CD40 (gene 958) [5] 8.94 µM | [6] 27.6 µM | [7] 18.7 µM | [8] 10.5 µM | [9] 8.53 µM | [11] 12.4 µM | [12] 11.5 µM | CD40, CD40 (gene 958) [13] 10.4 µM | CD69, CD69 (gene 969) 9.82 µM | [14] 11.8 µM
inactive: [1] | [2] | [3] | [10]

CC[C@H](NC(=O)c1cc(F)ccc1NS(=O)(=O)c1cccc2cccnc12)c1ccccc1
inactive: [1] | [2] | [3] | [15] | CD40, CD40 (gene 958) [5] | [6] | [7] | [8] | [9] | [16] | [17] | [18] | [11] | [12] | CD38, CD38 (gene 952)
active: [10] 8.72 µM | CD40, CD40 (gene 958) [13] 6.29 µM | CD69, CD69 (gene 969) 10.5 µM | [14] 5.84 µM

CCCCCCCCCCCCO
active: [1] 30 µM | [2] 30.9 µM | [3] 35 µM | [4] 33 µM | [6] 19.8 µM | [8] 30.4 µM | [9] 36.3 µM | [18] 19.8 µM | [11] 29.7 µM | [12] 19.8 µM | CD40, CD40 (gene 958) [13] 31.6 µM | CD69, CD69 (gene 969) 31 µM | [14] 30.4 µM
inactive: CD40, CD40 (gene 958) [5] | [7] | [10]
